In PubChem BioAssay AID1159580 (chemical genetic matrix, 2015):
Out of some 5,500 compounds screened, about 2,000 (36%) were called active. Another 18% or so got no clear call; they are omitted. No stated cut-off is given here; in the data, active means normalized growth mostly below about 0.91 (no sharp cut-off); inconclusive means no clear call, values can overlap the other calls; inactive means mostly above about 0.92. The list shows a part of the results.

Test: chemical genetic growth profiling, strain panel (AID 1159580);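 further: tested at 20 µM; growth read once vehicle control cultures reached saturation at 30 °C; 1 = growth at the plate median or of vehicle wells; lower values mean less growth of the strain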
Settings: S. cerevisiae deletion strains, growth OD

Measured: normalized growth

C=C1C2CC[C@@]3(C)[C@H](c4ccoc4)OC(=O)C[C@]13O[C@H]1CC(=O)C(C)(C)[C@H](C(OC(C)=O)C(=O)OC)[C@@]21C (stereo not given in full)
inactive: locus YAL021C, strain ccr4, active compounds read low 1 | locus YAL026C, strain drs2, active compounds read low 1.03 | locus YAL030W, strain snc1, active compounds read low 1 | locus YBL061C, strain skt5, active compounds read low 1.02 | locus YBR009C, strain hhf1, active compounds read low 1.02 | locus YBR021W, strain FUR4, active compounds read low 0.999 | locus YBR023C, strain chs3, active compounds read low 0.998 | locus YBR171W, strain sec66, active compounds read low 1.02 | locus YBR229C, strain ROT2, active compounds read low 0.994 | locus YBR231C, strain swc5, active compounds read low 1.04 | locus YBR279W, strain paf1, active compounds read low 1.01 | locus YCL011C, strain gbp2, active compounds read low 0.993 | locus YCL016C, strain dcc1, active compounds read low 0.983 | locus YCL029C, strain bik1, active compounds read low 1 | locus YCL069W, strain vba3, active compounds read low 1 | locus YCR088W, strain abp1, active compounds read low 1.01 | locus YDL005C, strain med2, active compounds read low 1.01 | locus YDL035C, strain GPR1, active compounds read low 0.978 | locus YDL040C, strain nat1, active compounds read low 1 | locus YDL074C, strain BRE1, active compounds read low 1.01 | locus YDL101C, strain DUN1, active compounds read low 1.01 | locus YDL185W, strain tfp1, active compounds read low 1.01 | locus YDL192W, strain arf1, active compounds read low 0.998 | locus YDR001C, strain nth1, active compounds read low 1.02 | locus YDR069C, strain doa4, active compounds read low 1.03 | locus YDR101C, strain arx1, active compounds read low 0.978 | locus YDR137W, strain rgp1, active compounds read low 0.872 | locus YDR150W, strain NUM1, active compounds read low 0.985 | locus YDR159W, strain sac3, active compounds read low 1.05 | locus YDR162C, strain NBP2, active compounds read low 0.985 | locus YDR195W, strain ref2 1.02 | locus YDR297W, strain sur2, active compounds read low 1.02 | locus YDR318W, strain mcm21, active compounds read low 1.01 | locus YDR334W, strain swr1, active compounds read low 1.01 | locus YDR335W, strain msn5, active compounds read low 1.01 | locus YDR388W, active compounds read low 1.01 | locus YDR392W, strain spt3, active compounds read low 0.922 | locus YDR502C, strain sam2, active compounds read low 1.02 | locus YEL003W, strain gim4, active compounds read low 1.03 | locus YEL037C, strain rad23, active compounds read low 1.01 | locus YEL061C, strain CIN8 (second series), active compounds read low 1.01 | locus YEL061C, strain CIN8, active compounds read low 0.99 | locus YER015W, strain faa2, active compounds read low 1 | locus YER016W, strain bim1, active compounds read low 1.01 | locus YER110C, active compounds read low 1.01 | locus YER111C, strain swi4, active compounds read low 1.02 | locus YER155C, strain BEM2 (second series), active compounds read low 1.06 | locus YER155C, strain BEM2, active compounds read low 1.02 | locus YER167W, strain BCK2, active compounds read low 1 | locus YFR010W, strain ubp6, active compounds read low 1.04 | locus YGL078C, strain dbp3, active compounds read low 1.01 | locus YGL086W, strain mad1, active compounds read low 0.987 | locus YGL167C, strain pmr1, active compounds read low 1.01 | locus YGL173C, strain kem1, active compounds read low 1.03 | locus YGL227W, strain vid30, active compounds read low 1.01 | locus YGL240W, strain doc1, active compounds read low 1.03 | locus YGL248W, strain PDE1, active compounds read low 1.01 | locus YGL253W, strain hxk2, active compounds read low 0.99 | locus YGR135W, strain pre9, active compounds read low 1.05 | locus YGR252W, strain gcn5, active compounds read low 1.02 | locus YHR013C, strain ard1, active compounds read low 0.983 | locus YHR027C, strain rpn1, active compounds read low 1.02 | locus YHR079C, strain IRE1 (second series), active compounds read low 0.997 | locus YHR094C, strain hxt1, active compounds read low 1.01 | locus YHR129C, strain ARP1, active compounds read low 1.01 | locus YHR142W, strain chs7, active compounds read low 0.977 | locus YHR200W, strain rpn10, active compounds read low 1.01 | locus YIL066C, strain RNR3, active compounds read low 0.976 | locus YIL073C, strain SPO22, active compounds read low 1.01 | locus YIL125W, strain kgd1, active compounds read low 0.994 | locus YIR030C, strain dcg1, active compounds read low 0.997 | locus YJL092W, strain hpr5, active compounds read low 1.02 | locus YJL095W, strain BCK1 (second series), active compounds read low 1.02 | locus YJL095W, strain BCK1, active compounds read low 1.04 | locus YJL115W, strain asf1, active compounds read low 1.01 | locus YJL129C, strain trk1, active compounds read low 1 | locus YJL134W, strain LCB3, active compounds read low 0.998 | locus YJL154C, strain vps35, active compounds read low 1.01 | locus YJL164C, strain tpk1, active compounds read low 0.995 | locus YJL166W, strain qcr8, active compounds read low 1.03 | locus YJL168C, strain set2, active compounds read low 1 | locus YJL187C, strain SWE1 (second series), active compounds read low 1.03 | locus YJL187C, strain SWE1, active compounds read low 1 | locus YKL009W, strain mrt4, active compounds read low 0.983 | locus YKL068W, active compounds read low 1 | locus YKL085W, strain MDH1 (second series), active compounds read low 0.981 | locus YKL085W, strain MDH1, active compounds read low 0.981 | locus YKL160W, strain elf1, active compounds read low 0.976 | locus YKR001C, strain vps1, active compounds read low 0.995 | locus YKR026C, strain gcn3, active compounds read low 1.01 | locus YKR091W, strain srl3, active compounds read low 1 | locus YLL001W, strain dnm1, active compounds read low 0.992 | locus YLL026W, active compounds read low 1 | locus YLL041C, strain sdh2, active compounds read low 1.01 | locus YLR027C, strain aat2, active compounds read low 1.02 | locus YLR039C, strain RIC1, active compounds read low 0.917 | locus YLR058C, strain SHM2, active compounds read low 1.01 | locus YLR102C, strain apc9, active compounds read low 1 | locus YLR221C, strain rsa3, active compounds read low 1.04 | locus YLR258W, strain gsy2, active compounds read low 1.02 | locus YLR262C, strain YPT6 (second series), active compounds read low 0.892 | locus YLR268W, strain sec22, active compounds read low 0.987 | locus YLR320W, strain mms22, active compounds read low 1.03 | locus YLR342W, strain FKS1 (second series), active compounds read low 0.978 | locus YLR342W, strain FKS1, active compounds read low 1 | locus YLR357W, strain rsc2, active compounds read low 1.02 | locus YLR370C, strain arc18, active compounds read low 0.998 | locus YLR371W, strain rom2, active compounds read low 1 | locus YLR384C, strain iki3, active compounds read low 1.03 | locus YLR418C, strain cdc73, active compounds read low 1.01 | locus YML016C, strain PPZ1, active compounds read low 1 | locus YML032C, strain rad52, active compounds read low 1.01 | locus YML120C, strain ndi1, active compounds read low 1.01 | locus YML124C, strain tub3, active compounds read low 1 | locus YMR058W, strain fet3, active compounds read low 1.03 | locus YMR078C, strain ctf18, active compounds read low 1.01 | locus YMR125W, strain sto1, active compounds read low 0.996 | locus YMR129W, active compounds read low 1.01 | locus YMR205C, strain PFK2, active compounds read low 0.992 | locus YMR223W, strain ubp8, active compounds read low 1.01 | locus YMR231W, strain pep5, active compounds read low 1.01 | locus YMR307W, strain GAS1, active compounds read low 0.996 | locus YNL067W, strain RPL9B, active compounds read low 1.03 | locus YNL071W, strain lat1, active compounds read low 0.993 | locus YNL209W, strain ssb2, active compounds read low 0.993 | locus YNL233W, strain BNI4, active compounds read low 1.01 | locus YNL248C, strain rpa49, active compounds read low 1.04 | locus YNL250W, strain rad50, active compounds read low 1.03 | locus YNL271C, strain bni1, active compounds read low 1 | locus YNL298W, strain CLA4, active compounds read low 1.01 | locus YNL307C, strain MCK1, active compounds read low 1.01 | locus YNL322C, strain KRE1 (second series), active compounds read low 1.02 | locus YNR049C, strain mso1, active compounds read low 1.01 | locus YNR052C, strain pop2, active compounds read low 1.02 | locus YOL006C, strain TOP1, active compounds read low 0.972 | locus YOL012C, strain htz1 0.586 | locus YOL147C, strain pex11, active compounds read low 1 | locus YOR001W, strain rrp6, active compounds read low 1.04 | locus YOR061W, strain CKA2, active compounds read low 0.997 | locus YOR069W, strain VPS5, active compounds read low 1 | locus YOR070C, strain gyp1, active compounds read low 1.03 | locus YOR080W, strain dia2, active compounds read low 1.01 | locus YOR083W, strain WHI5, active compounds read low 0.978 | locus YOR106W, strain vam3, active compounds read low 0.958 | locus YOR136W, strain idh2, active compounds read low 0.997 | locus YOR144C, strain elg1, active compounds read low 1 | locus YOR184W, strain ser1, active compounds read low 0.972 | locus YOR265W, strain rbl2, active compounds read low 0.996 | locus YOR270C, strain vph1, active compounds read low 0.904 | locus YOR290C, strain snf2, active compounds read low 0.95 | locus YOR316C, strain cot1, active compounds read low 1 | locus YPL051W, strain arl3, active compounds read low 1.01 | locus YPL078C, strain atp4, active compounds read low 0.958 | locus YPL106C, strain sse1, active compounds read low 1.04 | locus YPL240C, strain hsp82, active compounds read low 1.01 | locus YPR119W, strain clb2, active compounds read low 1.01 | locus YPR141C, strain kar3, active compounds read low 1 | locus YPR163C, strain tif3, active compounds read low 1.01 | locus YPR167C, strain met16, active compounds read low 0.999 | strain wtn01, active compounds read low 0.993
